Experimental data taken from the supplement of paper PMC6555819.

Key:
Assay in all cases: PBM binding z-score (relative to random genomic background probes); higher = stronger binding; sequences stand for … in GC…GCGATTGACAGCGTAGAATGAAGG
[1] = system: FXR:RXRa (NR concentration 270 nM, RXRa partner concentration 90 nM)
How it was run: (§1)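 Regression normalization was applied to scanned fluorescence from custom Agilent 4×180K protein-binding microarrays. Before scanning, arrays were incubated 1 h with ligand-free nuclear receptor dimers, and binding was detected with antibodies against each partner (one per run). Binding z-scores use the random background probes as reference.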

[2] = system: LXRa:RXRa (NR concentration 270 nM, RXRa partner concentration 90 nM)
How it was run: as §1

[3] = system: LXRa homodimer (NR concentration 270 nM)
How it was run: as §1

[4] = system: LXRb:RXRa (NR concentration 270 nM, RXRa partner concentration 90 nM)
How it was run: as §1

[5] = system: LXRb homodimer (NR concentration 270 nM)
How it was run: as §1

[6] = system: PPARa:RXRa (NR concentration 270 nM, RXRa partner concentration 90 nM)
How it was run: as §1

[7] = system: PPARg:RXRa (NR concentration 180 nM, RXRa partner concentration 90 nM)
How it was run: as §1

[8] = system: PPARg:RXRa 270nM:90nM, anti-RXR (NR concentration 270 nM, RXRa partner concentration 90 nM)
How it was run: as §1

[9] = system: PPARg:RXRa 30nM:10nM, anti-RXR (NR concentration 30 nM, RXRa partner concentration 10 nM)
How it was run: as §1

[10] = system: PPARg:RXRa 90nM:30nM, anti-RXR (NR concentration 90 nM, RXRa partner concentration 30 nM)
How it was run: as §1

Sequence | PBM binding z-score [1] | PBM binding z-score [2] | PBM binding z-score [3] | PBM binding z-score [4] | PBM binding z-score [5] | PBM binding z-score [6] | PBM binding z-score [7] | PBM binding z-score [8] | PBM binding z-score [9] | PBM binding z-score [10]
TTACCAAGGTGAGCTGAGGGCGTTGATCCAACTC | 0.29 | -0.133 | -0.543 | -0.27 | -1.16 | 0.372 | -0.203 | -0.041 | -0.278 | -0.0993
CCGACTGGGGCAAAGGTTACCATACTCAGTACGA | 1.57 | 1.66 | 0.0551 | 2.1 | -0.895 | 5.49 | 11.2 | 9.84 | 8.71 | 11.5
CGAACTAGGTCAAGGACAGAGAATCTCCGCACGC | 3.32 | 1.95 | -0.0711 | 1.25 | -0.37 | 4.47 | 7.55 | 6.28 | 3.62 | 5.63
ATATGTAGGTTTAGGGTCATTCAGGTTGGTTCGC | 4.11 | 3.91 | 1.71 | 3.97 | 1.36 | 4.59 | 5.96 | 6.54 | 4.91 | 6.7
TCGTATAGGTAATACAGGTGAAAGTCGGCATCTA | 0.718 | 1.21 | 0.63 | 0.967 | -0.231 | 1.75 | 0.665 | 1.96 | 2.76 | 2.39
TCATATAGGTAATTCAGGTGAAAGTCGGCATCTA | 1.4 | 1.17 | 0.456 | 1.25 | 0.393 | 1.87 | 1.09 | 2.58 | 4.33 | 3.59
CCTATTAGTTGACCATAAGGGCAAACGAAGCTCG | 1.04 | 0.336 | 0.545 | 0.644 | 0.599 | 0.695 | 0.426 | 0.45 | 0.0598 | 0.284
AGTCAAAGTTCAGAACGAGGTAACGTAAAGCACG | 4.06 | 3.73 | 1.34 | 1.78 | 0.533 | 3.26 | 4.48 | 4.72 | 1.77 | 4.12
TCTAGGAGGACACGAAAGGTCAGAGCTCGACATC | 3.28 | 3.77 | 3.29 | 3.49 | -0.113 | 3.91 | 1.98 | 3.19 | 2.99 | 2.51
ATACCAAGGTGATCGTTAGGTCGTTGATACTAAC | 1.05 | 0.551 | 0.24 | 0.374 | -0.0967 | 0.452 | 0.242 | 0.192 | -0.144 | -0.131
GCTGCTAGGTCAACTGATGGTCAGCTACAGCTCG | 4.25 | 2.91 | 0.26 | 1.97 | 0.014 | 3.65 | 2.65 | 2.9 | 0.862 | 1.99
TCTTGTAGATCAGCAGGTTAAAAAAGCTGGCCAA | 0.198 | 0.216 | -0.0606 | 0.293 | -0.538 | 0.844 | -0.455 | 1.44 | 2.6 | 1.94
CGAACTAGGTCAAGGAAAGTGAATCTCCGCACGC | 2.69 | 1.93 | -0.152 | 1.2 | -0.225 | 4.55 | 7.18 | 6.18 | 3.7 | 5.66
TCTGCAAGGTCAGTTGGTCAGCTAACGAGCTGCC | 4.25 | 2.88 | -0.037 | 2.09 | 1.17 | 3.4 | 1.45 | 2.47 | 1.5 | 1.72
CGAACTAGGTCATTTACAGGACAGTGAATAGTAA | 4.33 | 3.3 | 1.29 | 2.69 | 0.887 | 4.56 | 6.79 | 6.09 | 3.53 | 5.66
GCTTGTAGATCAAGGTTTAGAAAGACTAAGCTAA | -0.378 | -0.689 | -0.302 | -0.532 | -0.671 | 0.113 | 1.13 | 2.05 | 0.713 | 2.05
TCTATTAGTTGCAGGGCAACCGACGAGTCCGTTT | 0.562 | 0.804 | 0.147 | 0.702 | 0.559 | 0.736 | -0.219 | 1.62 | 3.41 | 2.38
AGAATGAGGTTTTTAAGATCAGGGAATTGCGGTC | -0.295 | -0.436 | -0.308 | -0.234 | -0.216 | 0.0197 | 0.144 | 0.00452 | 0.119 | -0.139
CTGACTGGGGCAAGGTTACCATAACGCACAGCCA | 0.457 | 0.792 | -0.00434 | 1.54 | -0.221 | 2.63 | 4.03 | 4.4 | 1.45 | 3.67
TCATATAGGTAGAGGTGAAAGTCGAACGATATGA | 0.743 | 0.996 | -0.23 | 0.833 | -0.246 | 2.43 | 1.96 | 3.02 | 3.6 | 3.28
CTACCAAGGTGCACAAGGTCGTTGATTACTATTC | 0.933 | 1.22 | 0.723 | 1.74 | -0.173 | 1.69 | 0.548 | 0.538 | -0.186 | 0.246
CCTACTGGGCCAAAAAGGTCTTTGATGCCGATAA | -0.753 | -0.556 | -0.512 | -0.343 | -1.15 | 0.669 | 0.196 | 1.01 | -0.425 | 0.203
TCTTGTAGATCAAAGGTTAATAAAGCCGAAGCCT | 1.43 | 1.96 | 0.26 | 2.03 | 0.175 | 4.63 | 7.9 | 7.38 | 7.95 | 8.32
